Screening results from PubChem BioAssay.
A selection: hits, their analogues and other compounds. The true share with any hit is near 19%.
MARV entry inh: Marburg virus entry inhibition; Marburg virus pseudotyped entry inhibition, cell reporter; Potency, µM (titrated, usually from 37.8 µM), for inactives: at the highest dose activity change, negative = inhibition, most hits filed as inhibitors; 1.8% of 300,000 active; calls by dose curve; tested in HEK293 cells; note: potency is the fitted concentration of half-maximal effect; % is set by controls: 0 for no effect and ±100 for the full control effect
CHX counter: counter-screen for Shiga toxin inhibitors: cycloheximide protein synthesis inhibition; cell reporter, cycloheximide protein synthesis inhibition counterscreen; max response, %; 12% of 300,000 active; AID 2314; in the data active = max response mostly above about 13%, no sharp cut-off; inactive = mostly below about 14%; note: read at 38.3 µM for the half of the compounds with a filed dose; 0% is about no effect
Pf growth 48h: P. falciparum growth inhibition at 48 hours (one generation); P. falciparum luciferase growth in erythrocytes, 48 h; 5.9% of 310,000 active; Potency, µM (top dose mostly 28.7 µM), for inactives: at the highest dose activity change, negative = inhibition, hits mostly inhibitors; note: potency is the fitted concentration of half-maximal effect; % is set by controls: 0 for no effect and ±100 for the full control effect
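Here the parasites carry a stable luciferase gene and grow inside erythrocytes in Albumax-based RPMI medium with compound for one erythrocytic cycle. Activity is scored as loss of luminescent signal.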
Lassa entry inh: inhibitors of Lassa virus binding or cell entry; Lassa virus pseudotype entry inhibition, cell reporter; AID 540256; Potency, µM (titrated, usually from 37.9 µM), for inactives: at the top dose activity change, negative = inhibition, most hits filed as inhibitors; 1.2% of 300,000 active; calls by dose curve; tested in HEK293 cells; note: potency is the fitted concentration of half-maximal effect; % is set by controls: 0 for no effect and ±100 for the full control effect; nearly all actives have a fitted effect of over 50% in size
Pf growth 96h: P. falciparum growth inhibition at 96 hour, primary screen for plastid delayed-death inhibitors | Potency, µM (top dose mostly 28.7 µM), inactives show at the highest dose activity change, negative = inhibition, hits mostly inhibitors | AID 504834 | 6.9% of 320,000 active | P. falciparum luciferase reporter growth, 96 h; note: potency is the fitted concentration of half-maximal effect; % is set by controls: 0 for no effect and ±100 for the full control effect
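Infected RBCs, 2% Hct / 0.05% parasitemia final; luciferase-reporter P. falciparum; cpd 96 h, 37 C, 5% CO2; luciferase detection reagent; luminescence.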
Shiga inhibitor: inhibitors of Shiga toxin in Vero cells | Vero cells, Shiga toxin protein synthesis inhibition reporter | inhibition, % at 38.7 µM | 9.2% of 290,000 active | AID 2315; in the data active = inhibition mostly above about 28%, no sharp cut-off; inactive = mostly below about 43%; note: 0% is about no effect
* = called active by the depositor; u = inconclusive; x = not tested or not shown; [ ] = dose if it differs, or a comment. Unless noted, calls come from the whole dose curve; as a rule, active = well fitted inhibition curve with a large enough effect; inconclusive = small, poorly fitted or top-dose-only effect, or another doubt; inactive = no such curve, though single readings can be large or run the other way.

SMILES | MARV entry inh | CHX counter | Pf growth 48h | Lassa entry inh | Pf growth 96h | Shiga inhibitor
CC1CCC(NC(=O)c2cc3c(s2)CS(=O)(=O)C3)CC1 (stereo not drawn) | 0% | 12 | -9% | 9% | 12µM* | 11
O=C(COC(=O)C1CC2C=CC1C2)NCc1ccco1 (stereo not drawn) | 14% | -7 | -10% | 14% | -10% | -7
Cc1cc(C)c(C(=O)COc2cccnc2[N+](=O)[O-])cc1C | 5% | 5 | 6% | -2% | x | -11
CCOc1cc(CNn2cnnc2)cc(Cl)c1OCC(=O)NC(C)(C)C | -5%[46.1 µM] | -1 | 11% | -2%[46.1 µM] | 35% | 11
O=C(CCNS(=O)(=O)c1ccc(Br)cc1)NCc1ccc(F)cc1 | x | 9 | 13% | x | 2% | -15
O=C(NCc1ccccc1)c1ccc2nccnc2c1 | -2% | -2 | x | 11% | 41% | 3
Cc1ccc(-c2nc3ccccc3o2)cc1NC(=S)NC(=O)/C=C/c1ccco1 | -15% | 14 | 1% | u | u | -6
COc1ccccc1NC(=S)NCCc1ccc(F)cc1 | 15%[46.1 µM] | 1 | u | 8%[46.1 µM] | 15% | -6
CC(C)(C)NC(=O)Nc1ccc(F)c(Cl)c1 | 5%[46.1 µM] | 13 | 21% | 10% | 1% | 14
CN(CC(=O)NNC(=O)CCNS(=O)(=O)c1ccccc1)S(=O)(=O)c1ccc(Cl)cc1 | 3% | x | 36% | 6% | -6% | x
COc1ccc(C(c2nnnn2CC2CCCO2)N2CCN(c3cccc(C)c3C)CC2)cc1 (stereo not drawn) | u | -5 | 9.3µM* | u | 3% | 4
O=C(NCCCN1CCOCC1)c1ccc(-n2nc(C(F)(F)F)cc2-c2cccs2)cc1 | u | -2 | 9.3µM* | -9% | x | -15
CCc1cc(=O)oc2cc(C)cc(OC(C)C(=O)NCc3cccnc3)c12 (stereo not drawn) | x | -2 | u | x | u | 3
COc1ccc(CCNC(=O)c2ccc(CNS(=O)(=O)c3ccccc3)cc2)cc1OC | -5%[46.1 µM] | 6 | u | u | u | -11
Cc1ccc(C)n1-c1ncc(Br)cn1 | 14%[46.1 µM] | -2 | -2% | 3%[46.1 µM] | 24% | 12
N#CCc1ccc(NC(=O)Nc2cccc(Cl)c2)cc1 | u | 32* | u | -20% | 0% | 71
COc1ccc(CCNC(=O)c2ccccc2)cc1 | 4% | 28* | 19% | 0% | u | 117*
CSc1ccc(C(=O)C2CCCN(Cc3cccn3-c3cccnc3)C2)cc1 (stereo not drawn) | u | -2 | 10µM* | u | 11% | -7
Cc1ccc(F)c(NC(=O)c2ccc(Cn3cc(Cl)cn3)cc2)c1 | u | 39* | u | -1% | -6% | 37
CCOc1ccccc1CNC(=O)c1nn(C)c2c1CS(=O)(=O)c1ccccc1-2 | x | -1 | u | 24%[46.1 µM] | -28% | -2
COc1cc(C)ccc1Oc1nc(-c2ccccc2O)nc2ccccc12 | -4% | -3 | u | 12% | u | -12
Cc1ccc(NCC(=O)N/N=C/c2c[nH]c3ccccc23)cc1 | 1%[46.1 µM] | 9 | u | u | u | 21
Cn1nc(C(=O)NCCCN2CCCCC2)c2c1-c1ccccc1S(=O)(=O)C2 | x | -6 | 11% | x | 18% | -14
CCOC(=O)c1ccc(NC(=O)CN(c2ccc(C)cc2)S(=O)(=O)c2c(C)nn(C)c2C)cc1 | -8% | -1 | 10µM* | -15% | x | 8
CCOC(=O)Cn1c(S(=O)(=O)Cc2ccccc2Cl)nc(-c2ccccc2)c1-c1ccccc1 | 5.2µM* | 1 | 9.3µM* | 12µM* | 2.6µM* | 8
SMILES | MARV entry inh | CHX counter | Pf growth 48h | Lassa entry inh | Pf growth 96h | Shiga inhibitor
CCNC(=S)Nc1ccc(Cl)cc1Cl | 0% | -3 | 7% | u | -20% | 35
Cc1ccccc1C(=O)N1CCN(c2ccc([N+](=O)[O-])c(NCc3cccnc3)c2)CC1 | u | -2 | u | 0% | 257% | -20
CC1CCN(CCc2nc3cc(NC(=O)COc4ccc(Cl)cc4)ccc3n2C)CC1 | x | -8 | u | x | 3.3µM* | 11
COc1ccc(N(CC(=O)N2CCN(c3ccc(F)cc3)CC2)S(=O)(=O)c2c(C)noc2C)cc1 | 0%[46.1 µM] | -1 | u | -14%[46.1 µM] | 1.9µM* | 0
CCN(CC)S(=O)(=O)c1ccc(OC)c(NC(=O)Cc2cccs2)c1 | u | 32* | -4% | u | 20% | -11
O=C1c2ccccc2NC(c2ccc(-c3cccc([N+](=O)[O-])c3)o2)N1O (stereo not drawn) | u | 1 | u | u | u | -3
CN(C)/C=C1\SC(=S)N(c2ccc(Br)cc2)C1=O | x | 34* | 2.3µM* | x | 75% | 46*
CCOC(=O)C1(Cc2ccccc2)CCCN(C(=O)c2cn[nH]c2)C1 (stereo not drawn) | x | -2 | 4% | x | -8% | -6
Cn1c(=O)n(Cc2ccccc2F)c(=O)c2c1nc1n2CCN1Cc1ccco1 | 2%[46.1 µM] | 4 | u | x | 8.3µM* | -13
COc1ccc(N/C=C/C(=O)c2ccc(OC)c(OC)c2)cc1 | -3%[46.1 µM] | 24* | u | -17% | u | 56*
Cn1cc(CNC(=O)C2CCCCC2)cn1 | 27% | -2 | 7% | 9% | 7% | -6
CN1CCN(c2ccc(NC(=O)c3ccc(Oc4ccccc4)cc3)cc2)CC1 | u | 10 | u | u | u | 31*
O=C(NCc1ccccc1)c1cc(-c2ccncc2)nc2ccccc12 | u | -2 | u | -48%[46.1 µM] | u | 8
O=C(N/N=C/c1sc(N2CCCCC2)nc1-c1cccs1)C1CC1 | -33% | 14 | 10µM* | -26% | 5.2µM* | 40
COc1ccccc1C(=O)NC(=O)COC(=O)/C(=C/c1ccccc1)NC(C)=O | 10% | -4 | 14% | -4% | 5% | -8
CCN(C(=O)CN1C(=O)S/C(=C\c2cccc(OC)c2)C1=O)C1CCS(=O)(=O)C1 (stereo not drawn) | u | 3 | u | 0%[46.1 µM] | 8.3µM* | 1
NS(=O)(=O)c1ccc(NC(=O)c2csnn2)cc1 | 3%[46.1 µM] | x | x | u | x | x
COc1cccc(NC(=O)COC(=O)c2cc(S(=O)(=O)N3CCOCC3)ccc2C)c1 | 18µM* | 5 | x | -18% | 21% | 16
O=C(COC(=O)c1cccnc1Cl)c1ccccc1 | 23% | 47* | 46% | 21% | u | 71*
COc1ccc(Cn2cccc(NC(=O)Nc3cccc(C#N)c3)c2=O)cc1 | u | -3 | -8% | u | 52% | -9
CCOc1ccc(S(=O)(=O)Nc2ncn[nH]2)cc1 | -2%[46.1 µM] | -4 | 44% | -1%[46.1 µM] | 7% | -15
CC(C)CNC(=O)c1ccccc1Oc1ccccc1 | u | -5 | x | 2% | 15µM* | -6
